Source: PubChem BioAssay (National Center for Advancing Translational Sciences (NCATS))
A selection: hits, their analogues and other compounds. The true share with any hit is near 19%.
DT40 TDP1 CPT: DT40-hTDP1 cell growth loss with CPT; chicken DT40 Tdp1-/-;hTDP1 cells + 20 nM CPT, ATP luminescence, 48 h; Potency, µM (highest dose often 46.2 µM), for the others: top-dose activity change, negative = growth inhibition, actives largely listed as inhibitors; actives 12% (n = 420,000); further: potency means the concentration at half of the fitted maximal effect; nearly all actives have a fitted effect of over 55% in size
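Chicken DT40 Tdp1-/- cells stably complemented with human TDP1 were seeded at 400 cells/well in medium containing 20 nM camptothecin, exposed to pin-transferred compounds, and grown at 37 °C for at least 48 hr. Viability was read as ATP luminescence.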
HT1080-NT tox: kills 2HG-producing HT-1080-NT fibrosarcoma cells | HT-1080-NT fibrosarcoma viability, CellTiter-Glo ATP luminescence, 48 h | Potency, µM (highest dose often 46.1 µM), for the others: at the top dose activity, negative = less viability, actives largely listed as cytotoxic | actives 1.6% (n = 360,000);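 further: NT is the 2HG producing partner of a matched IDH1 knockdown line; potency means the concentration at half of the fitted maximal effect; 0% = DMSO-treated cells and -100% = media-only wells without cells; nearly all actives have a fitted effect of over 55% in size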
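Toxicity toward the 2HG-producing NT line was scored as %Activity, normalised to DMSO and no-cell wells, from CellTiter-Glo luminescence after 48 hours' treatment.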
ELG1 repair inh: ELG1-dependent DNA repair inhibition; AID 504467; Potency, µM (highest dose often 46.1 µM), without a hit: at the highest dose activity change, negative = inhibition, most hits filed as inhibitors; actives 2.3% (n = 330,000); HEK293T ELG1-luciferase reporter, luminescence, 16 h; DNA damage induced by 5-fluorouridine; further: potency means the concentration at half of the fitted maximal effect; nearly all actives have a fitted effect of over 55% in size
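Step one: seed 2,000 cells per well. Step two: pin-transfer compound or DMSO alongside 5-fluorouridine. Step three: incubate 16 hr, 37 °C, 5% CO2. Step four: add ONE-Glo, wait 30 min, read luminescence.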
IL-1B inflam inh: inhibitors of inflammasome signaling (IL-1 beta secretion); THP-1 LPS/ATP IL-1B secretion, AlphaLISA, 16 h; hits give low values; activity change, % at 57.5 µM; actives 4.7% (n = 360,000); AID 743279; in the data active means activity change below about -50%; inconclusive means mostly about -30% to -49%
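Secreted IL-1B measured by AlphaLISA bead assay after 16 h compound exposure of THP-1 cells; compounds (final up to 57.5 uM) added 1 h before LPS (250 ng/mL) and ATP (1.25 mM) stimulation; lower signal means less secretion.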
TDP1 cell noCPT: qHTS for Inhibitors of human tyrosyl-DNA phosphodiesterase 1 (TDP1): qHTS in cells in absence of CPT; AID 686978, 2013; DT40 Tdp1-/- hTDP1 cells, no CPT, ATP luminescence, 48 h; actives 15% (n = 420,000); Potency, µM (series often up to 46.2 µM), inactives show at the highest dose activity change, negative = growth inhibition, usual class: inhibitors; further: potency means the concentration at half of the fitted maximal effect; nearly all actives have a fitted effect of over 55% in size
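Chicken DT40 Tdp1-/- cells complemented with human TDP1, screened without camptothecin (DMSO vehicle only), 400 cells/well. Compounds pin-transferred, cells incubated at 37 °C for at least 48 hr. Growth read as ATP-dependent luminescence (CellTiter-Glo, 30 min at RT).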
HT1080 IDH1KD tx: HT-1080 IDH1 knockdown cell toxicity (counter line). Potency, µM (titrated, usually from 46.1 µM), for inactives: at the top dose activity, negative = toxicity, usual class: cytotoxic. actives 2% (n = 360,000). AID 686971. HT-1080 IDH1 knockdown viability, ATP luminescence, 48 h;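 further: potency means the concentration at half of the fitted maximal effect; 0% = DMSO wells and -100% = cell-free medium wells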
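CellTiter-Glo luminescence after 48 h compound exposure at 37 degrees C of IDH1-knockdown HT-1080 cells in 5% FBS RPMI. %Activity scaled between DMSO wells and cell-free media wells, with curves fitted and assigned curve classes.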
* hit, by the source's call; u = inconclusive; x = not tested or not shown. Unless noted, the call rests on the fitted dose curve; in most records, active means well fitted curve in the direction sought with a large enough effect; inconclusive means small, poorly fitted or top-dose-only effect, or another doubt; inactive means no such curve, though single readings can be large; an effect the other way counts as inactive or inconclusive. Unless noted, on the % scale 0 is the no-effect control and ±100 the full control effect.

SMILES	DT40 TDP1 CPT	HT1080-NT tox	ELG1 repair inh	IL-1B inflam inh	TDP1 cell noCPT	HT1080 IDH1KD tx
CCN(Cc1ccccc1)S(=O)(=O)c1ccc(C(=O)N(CCCN(C)C)c2nc3cc4c(cc3s2)OCCO4)cc1	u	-18%	-11%	-95*	u	u
Cc1cc(C)c(NS(=O)(=O)c2ccc(-c3cnc(C4CC4)o3)cc2)c(C)c1	0.58µM*	x	x	x	0.018µM*	x
CCc1nnc(NC(=O)c2nc(S(=O)(=O)Cc3ccc(C)cc3)ncc2Cl)s1	16µM*	18µM*	u	-102*	21µM*	15µM*
CC(=O)c1ccc(NC(=O)CCc2c(C)nc3c(c2C)c(=O)n(C)c(=O)n3C)cc1	-10%	x	x	x	u	x
c1csc(-c2nc(N3CCOCC3)c3ccccc3n2)c1	u	-20%	u	-17	u	-21%
CCN(CC)c1ccc(NC(=O)Nc2ccc(C(C)=O)cc2)cc1	-30%	4%	25%	-12	u	4%
O=C1[C@@H](Oc2ccccc2)[C@@H](c2cnc3ccccc3c2)N1c1ccccc1	21µM*	u	16µM*	-5	15µM*	21µM*
CCC1CCc2sc(C(=O)NCC(c3ccccc3OC)N3CCCC3)cc2C1 (stereo not drawn)	16µM*	u	-7%	-22	21µM*	u
CCOc1ccc(CSCCNC(=S)Nc2ccc(OC)cc2)cc1	u	u	u	-3	23µM*	-17%
Cc1ccc(C(=O)N2CCN(c3ccc(NC(=O)c4ccc5c(c4)OCCO5)cc3)CC2)cc1	16µM*	-4%	u	x	u	-13%
O=C(NCc1ccccc1Cl)c1ccccc1NC(=O)c1nsc2ccccc12	u	x	x	x	16µM*	x
CC(C)NC(=O)CN1CCN(C(c2ccnc3ccccc23)c2nnnn2-c2ccc3c(c2)OCCO3)CC1 (stereo not drawn)	-30%	15%	x	23	-22%	6%
CC(=O)Nc1cccc(NS(=O)(=O)Cc2ccc(Cl)cc2)c1	-1%	12%	2%	41	-13%	2%
O=C(O)CSCC(=O)N(c1ccccc1)c1ccccc1	4%	1%	-1%	1	-21%	0%
CCOC(=O)c1ccccc1NC(=O)c1sc2ncn(CC)c(=O)c2c1C	-2%	x	x	x	-16%	x
CC(=O)Nc1cccc(Oc2nc(NCC3CC3)nc3ccsc23)c1	16µM*	-22%	x	0	21µM*	-29%
CCOC(=O)[C@H]1[C@H]2COc3cc(OC)ccc3[C@@H]2N2C(=O)CN(Cc3ccccc3)C(=O)[C@@]12C	-27%	-2%	0%	-1	-23%	1%
Cc1ccc(S(=O)(=O)N2CCCCC2)cc1NS(=O)(=O)c1ccccc1F	22%	-3%	-3%	24	-18%	-14%
Cc1occc1C(=O)NNC(=O)COc1ccc(Br)cc1Br	-8%	-1%	u	4	-13%	-10%
COc1ccc(-c2cc(C(=O)NCC3CCCO3)c3cc(C(C)C)ccc3n2)cc1 (stereo not drawn)	16µM*	5%	-28%	u	u	11%
COc1ccc2c(c1)c(CC(=O)Nc1ccc(C)cc1)c(C)n2C(=O)c1ccc(Cl)cc1	u	-12%	u	22	21µM*	-17%
Cc1cccc(N(C(=O)c2nsc(Cl)c2Cl)C(C(=O)NC2CCCC2)c2ccc(O)cc2)c1C (stereo not drawn)	u	-2%	u	-73*	u	-14%
Cc1ccc(C)c(N2CCN(CCCc3ccccc3)CC2)c1	21µM*	-2%	-18%	25	u	0%
COc1ccc(CNC(=O)c2ccc(Br)cc2)cc1	x	x	0%	x	x	x
CCOC(=O)c1cc2c(ccn2C)n1CC(=O)N(C)C	2%	20%	3%	15	16%	5%
SMILES	DT40 TDP1 CPT	HT1080-NT tox	ELG1 repair inh	IL-1B inflam inh	TDP1 cell noCPT	HT1080 IDH1KD tx
Cc1[nH]nc2c1C1(C(=O)N(Cc3ccc(Cl)cc3)c3ccccc31)C(C#N)=C(N)O2 (stereo not drawn)	23µM*	u	-5%	-16	26µM*	u
Cc1ccc(S(=O)c2ccc([N+](=O)[O-])c3nonc23)cc1 (stereo not drawn)	2.6µM*	-12%	x	u	3.3µM*	-5%
Cn1c(=O)cc(SCC(=O)N2CCN(C3CCCCC3)CC2)c2ccccc21	u	2%	x	-60*	u	-6%
CC(NS(=O)(=O)c1cccc(Cl)c1)C(=O)N(C)C1CCN(C)CC1 (stereo not drawn)	-20%	11%	25%	11	1%	11%
CCNC(=O)C1CCCN(C(=O)c2cc(F)cc(F)c2)CC1 (stereo not drawn)	2%	u	x	11	-4%	9%
CC(C)C(=O)OC1=CN(Cc2ccccc2)S(=O)(=O)c2ccccc21	u	x	x	x	-23%	x
CN(CCN1CCOCC1)C(=O)C1CCC(=O)N(Cc2ccc(Cl)cc2)C1 (stereo not drawn)	-2%	16%	x	-6	-5%	8%
COc1ccc(-n2c(C)nnc2SCC(=O)Nc2ccccc2F)cc1	9%	-3%	22%	15	-20%	8%
